Bioassay records (PubChem)
FLuc inh: Photinus pyralis luciferase inhibition. purified P. pyralis luciferase, luminescence, biochemical. Potency, µM (top dose mostly 115 µM), most hits filed as inhibitors. P08659. 2.5% of 76,000 active; note: nearly all actives have a fitted effect of over 65% in size
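Luminescence read by CCD imaging after purified firefly luciferase (10nM final) was added to substrate buffer holding 10uM D-luciferin and 10uM ATP, pH 7.5, pre-dosed with compound.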
3T3 cytotox: cytotoxic compounds in NIH 3T3 cells | Potency, µM (titrated, usually from 96.7 µM), for inactives: at the top dose activity change, negative = cytotoxicity, usual class: inhibitors | NIH 3T3 viability, CellTiter-Glo ATP luminescence, 48-72 h | 4.3% of 94,000 active; note: nearly all actives have a fitted effect of over 55% in size
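Mouse fibroblast NIH 3T3 cells, 400 per well, received compound via pintool and were incubated for 48 or 72 hr prior to CellTiter-Glo ATP luminescence measurement.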
SNCA expr inhib: SNCA gene expression inhibition; HEK-293 SNCA-luciferase knock-in, luminescence, 24 h; Potency, µM (top dose mostly 57.2 µM), for the others: at the highest dose activity change, negative = inhibition, usual class: inhibitors; 0.17% of 140,000 active;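 note: plate controls were DMSO cells for no effect and cell-free wells for full effect; nearly all actives have a fitted effect of over 45% in size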
HEK293 viab: cell viability loss counter-screen | 0.12% of 150,000 active | HEK-293-SNCA-luc viability, GF-AFC fluorescence, 24 h | Potency, µM (series often up to 57.1 µM), inactives show at the top dose activity change, negative = cytotoxicity, usual class: cytotoxic;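 note: 0% = DMSO-treated cells and -100% = medium-only wells without cells; nearly all actives have a fitted effect of over 30% in size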
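HEK-293-SNCA-luc cells (1500/well) plated 24 h, then exposed 24 h to a dilution series; GF-AFC added 30 min at 37C, fluorescence 405/540 nm; normalised to medium-only and DMSO wells, Hill fit.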
NPR1 antag: human Npr1 receptor antagonism; AID 1347048; HEK293 hNpr1 GloSensor cGMP, ANP-stimulated luminescence; 1.6% of 76,000 active; Potency, µM (top dose mostly 46.3 µM), for the others: at the top dose activity change, negative = inhibition, actives largely listed as inhibitors; P16066; calls by dose curve; note: nearly all actives have a fitted effect of over 60% in size
Target sequence (P16066 whole entry, looked up): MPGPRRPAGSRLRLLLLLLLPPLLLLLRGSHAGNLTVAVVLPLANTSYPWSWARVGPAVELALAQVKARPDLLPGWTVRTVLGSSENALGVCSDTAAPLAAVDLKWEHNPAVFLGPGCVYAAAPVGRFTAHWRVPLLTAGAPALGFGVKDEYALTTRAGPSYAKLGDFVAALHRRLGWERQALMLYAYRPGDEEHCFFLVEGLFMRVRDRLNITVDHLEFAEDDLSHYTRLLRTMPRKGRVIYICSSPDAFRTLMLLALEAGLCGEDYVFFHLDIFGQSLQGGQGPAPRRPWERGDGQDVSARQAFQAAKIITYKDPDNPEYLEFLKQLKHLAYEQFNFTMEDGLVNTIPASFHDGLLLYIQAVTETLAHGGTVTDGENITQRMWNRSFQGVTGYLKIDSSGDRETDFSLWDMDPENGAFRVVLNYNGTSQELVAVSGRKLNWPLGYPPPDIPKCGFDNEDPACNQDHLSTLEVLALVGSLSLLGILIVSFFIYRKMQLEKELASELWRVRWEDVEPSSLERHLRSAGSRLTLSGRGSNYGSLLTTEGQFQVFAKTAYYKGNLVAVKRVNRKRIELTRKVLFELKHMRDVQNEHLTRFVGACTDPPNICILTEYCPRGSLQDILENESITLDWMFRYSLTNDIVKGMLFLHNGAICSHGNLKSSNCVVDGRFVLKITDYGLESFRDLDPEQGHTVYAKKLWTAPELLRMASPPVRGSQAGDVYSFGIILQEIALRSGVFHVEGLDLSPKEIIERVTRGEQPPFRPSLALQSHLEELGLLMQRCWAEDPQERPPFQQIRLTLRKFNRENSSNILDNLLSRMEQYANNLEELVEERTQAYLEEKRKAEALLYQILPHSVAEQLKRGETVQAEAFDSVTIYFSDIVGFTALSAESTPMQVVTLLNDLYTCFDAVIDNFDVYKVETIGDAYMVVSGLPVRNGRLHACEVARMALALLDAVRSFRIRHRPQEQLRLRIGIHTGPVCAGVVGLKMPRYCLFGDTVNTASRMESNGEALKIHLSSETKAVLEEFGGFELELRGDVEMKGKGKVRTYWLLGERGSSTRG
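Compound pre-incubated 30 min at room temperature on GloSensor-loaded HEK293 cells stably carrying hNpr1 and the pGS-40F cGMP biosensor. Stimulation uses hNppA at 0.1 nM final; luminescence is taken at baseline and 20 min post-agonist.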
HEK293 tox: HEK 293 cell cytotoxicity. HEK 293 viability, ATP luminescence (CellTiter-Glo), 48-72 h. Potency, µM (top dose mostly 115 µM), for the others: at the top dose activity change, negative = cytotoxicity, actives largely listed as inhibitors. 6.6% of 94,000 active. AID 1345083; note: nearly all actives have a fitted effect of over 60% in size
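250 HEK 293 cells/well; compound by pintool; incubated 48 or 72 hr at 37 degree Celsius; CellTiter-Glo added, 10 min RT, luminescence imaged.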
* marks the source's active call; other numbers are inactive results; i = inactive; ? = inconclusive; nt = not tested or not shown; [ ] = dose if it differs, or a comment. Shown are actives, neighbours in structure and some others; about 7.4% of the full set was active somewhere. Unless noted, calls come from the whole dose curve; as a rule, active = well fitted curve in the direction sought with a large enough effect; inconclusive = small, poorly fitted or top-dose-only effect, or another doubt; inactive = no such curve, though single readings can be large; an effect the other way counts as inactive or inconclusive. Unless noted, % is set by controls: 0 for no effect and ±100 for the full control effect; potency is the fitted concentration of half-maximal effect.

SMILES	FLuc inh	3T3 cytotox	SNCA expr inhib	HEK293 viab	NPR1 antag	HEK293 tox
Cn1ccc2c(NC(=O)C[C@H]3NC(=O)c4ccccc4NC3=O)cccc21	i	i	21%	9%	-10%	-6%
COc1ccc(S(=O)(=O)N2CCC(C(=O)Nc3ccc(Oc4ccccc4)cc3)CC2)cc1	nt	nt	-15%	6%	nt	nt
Cc1nn2c(c1-c1cccc3cn[nH]c13)N(C(=O)COc1ccccc1C(N)=O)CCC2	i	25µM*	32%[87.6 µM]	1%[87.6 µM]	-20%[70.6 µM]	i
C1=C/COCc2cc(ccc2OCCN2CCCC2)Nc2nccc(n2)-c2cccc(c2)COC/1	nt	nt	nt	9.5µM*	nt	nt
O=C(NC1CCNCC1)c1cc(C2CC2)nc2c1c(C1CCCN1)nn2-c1ccccc1 (stereo not given)	nt	22µM*	7%	-26%	nt	45µM*
COCC(=O)NC1CCCN(Cc2ccc(-c3cncnc3)cc2)C1 (stereo not given)	nt	-4%[138 µM]	10%[87.6 µM]	-3%[12.5 µM]	nt	4%[172 µM]
CC(=O)N1CC(CN2C(=O)c3c(c(C)nn3-c3ccccc3)C2C2CC2)C1 (stereo not given)	nt	22µM*	nt	nt	nt	?
COc1ccccc1C(=O)N1CCCN(C)c2ccccc21	i	?	?	-21%	-11%	79µM*
CN(Cc1cnn(-c2ccccc2)c1)Cc1cc2ccccc2[nH]c1=O	i	i	-24%	-2%	5%	-1%
Cc1ccc(Nc2ccnc(N3CCCC3C(=O)NCc3ccccc3)n2)cc1 (stereo not given)	nt	?	34%	10%[12.5 µM]	nt	?
Cn1ncc2c(C(=O)NCc3cccnc3)cc(-c3ccc(Cl)nc3)nc21	nt	22µM*	15%	-10%	nt	?
CCCn1cc(C2CCN(S(=O)(=O)c3c(Cl)cccc3Cl)CC2)c2ccccc21	i	-20%	8%	3%	-6%	-10%
CC(=O)NC1(C)CCCN(Cc2cccc(-c3cccc(F)c3)c2)C1 (stereo not given)	i	?	4%[87.6 µM]	-11%[87.6 µM]	-1%[70.6 µM]	?
CNC(=O)[C@H]1C[C@H](Oc2ccccc2)CN1C(=O)Nc1cccc(C)c1	i	-8%	-6%	-10%	3%	-14%
N#Cc1ccc(C(=O)NCc2nnc3ccc(-c4ccccc4)nn23)cc1	i	-20%	8%	-20%	5%	0%
O=C(NCc1cccc(F)c1)C1=NO[C@@H]2CN(Cc3ccc(F)cc3)C[C@H]12	i	?	-23%[87.6 µM]	12%[87.6 µM]	3%[70.6 µM]	?
Cn1nccc1C(=O)N1CCCN(C(=O)C2CC2)c2ccccc21	i	-5%	-5%	-5%	1%	-12%
COc1ccc(/C=C/c2ccc3c(c2)C(=O)N2CC[C@H](N)[C@H]2C(=O)N3)cc1	20µM*	?	65%[87.6 µM]	-14%[87.6 µM]	1%[70.6 µM]	100µM*
O=C(c1n[nH]c2ccccc12)N1CCC(OCCOc2cccnc2)CC1	i	-27%	-3%	-7%[12.5 µM]	?	?
COc1ccccc1-c1ccc2ncc(Nc3ccc(CN4CCN(C)CC4)cc3)n2n1	i	25µM*	11%[87.6 µM]	-16%[87.6 µM]	-12%[70.6 µM]	50µM*
COc1cccc(N2C(=O)NC(=NC3CCCCC3)C23CCN(CC2CCCCC2)C3)c1 (stereo not given)	nt	-21%	?	?	nt	?
O=C(NC1CCCN(c2ccc3nnc(-c4ccccc4)n3n2)C1)c1ccc(F)cc1 (stereo not given)	nt	-26%	nt	nt	nt	i
COc1ccc(C(=O)N2CCC3(CC2)CCN(Cc2cccs2)c2ccccc2O3)cc1	i	?	?	?	7%	40µM*
Cc1cccc(C(=O)N2CC[C@@H](NC(=O)c3cnccn3)[C@H](O)C2)n1	i	2%	-23%	2%	5%	4%
CC(C)c1ccc(C(=O)N2CCC(n3c(=O)[nH]c4ccccc43)CC2)cc1	nt	-17%	9%	-16%	nt	?
SMILES	FLuc inh	3T3 cytotox	SNCA expr inhib	HEK293 viab	NPR1 antag	HEK293 tox
COCCNC(=O)C(NC(=O)c1ccccc1C)C1CCN(C(=O)c2ccccc2F)CC1 (stereo not given)	i	-10%	-7%	11%	0%	5%
O=C(NCc1cccs1)C1CCCN(c2ccnc3ccnn23)C1 (stereo not given)	nt	?	-3%[87.6 µM]	?	nt	89µM*
COc1ccc(-c2nc(C)nc3c2CN(C(C)=O)CC3)cc1	i	-23%[138 µM]	3%[87.6 µM]	11%[87.6 µM]	-13%[70.6 µM]	-16%[172 µM]
C[C@H]1CCCN1C(=O)c1nnc(COc2ccc(Cl)cc2)n1-c1ccccc1	i	3.2µM*	?	?	-15%[70.6 µM]	79µM*
O=C1c2cnc(-c3cc4ccccc4o3)nc2OCCN1c1ccccc1	0.01µM*	-93%[138 µM]	?	-6%[87.6 µM]	0.28µM*	-87%[172 µM]
CCN1CCC(N2CCC(Oc3ccccc3-c3nc(-c4ccncc4)no3)C2)CC1 (stereo not given)	i	6.3µM*	?	14µM*	-2%	13µM*
CC1=C[C@@H](CNC(=O)Cn2cnnn2)[C@H](C(C)C)C[C@H]1Cc1nc2ccc(C)cc2[nH]1	i	?	-18%[87.6 µM]	?	-23%[70.6 µM]	89µM*
COc1cccc(-c2cc(C(=O)NCc3ccccn3)c3cnn(C)c3n2)c1	nt	?	nt	nt	nt	79µM*
COc1cccc(C(=O)N2CCN(c3cc(C(F)(F)F)nc(C)n3)CC2)c1OC	i	-30%	-22%	-15%	-26%	-1%
COc1ccc(C(=O)N2CCCC(c3nc(CCOCC4CCCC4)no3)C2)cc1F (stereo not given)	i	?	?	-12%	?	45µM*
COCCN1Cc2nc(Nc3ccc(F)c(Cl)c3)ccc2OCC1=O	i	?	-6%[87.6 µM]	-5%[87.6 µM]	-2%[70.6 µM]	100µM*
COc1ccc(C(=O)N[C@@H]2CCC[C@@H]2C(=O)NCc2c(C)n[nH]c2C)cc1	i	-25%	2%	?	6%	?
O=C(C[C@H]1NC(=O)c2ccccc2NC1=O)Nc1nc2c(s1)CCC2	i	-5%	-14%	5%	0%	-3%
O=C(c1cc(Cl)ccc1F)N1CCC(c2n[nH]c(=O)n2-c2ccccc2)CC1	i	?	-14%	-8%	-5%	-25%
O=C1CCCCN1CC(=O)N1CCCC(CCc2ccc(F)cc2F)C1 (stereo not given)	i	-20%	-1%	1%	-8%	-11%
CN(C)c1cccc(-c2nc(-c3nnn4c3COC(c3ccc(Cl)cc3)C4)no2)c1 (stereo not given)	i	3%	49%	-2%	2%	1%
